# In PubChem BioAssay AID504465 (National Center for Advancing Translational Sciences (NCATS), 2011):
# The campaign covered roughly 2,100 compounds. About 210 (10%) were called active. Not shown: some 53% with an inconclusive outcome. Calls follow the shape of the dose curve; as a rule, active = well fitted inhibition curve with a large enough effect; inconclusive = small, poorly fitted or top-dose-only effect, or effect the other way; inactive = no such curve, though single readings can be large or run the other way. The list shows a part of the results.
# Assay: IN Cell qHTS Assay for Inhibitors of the mTORC1 Signaling Pathway in MEF (Tsc2-/-, p53-/-) Cells: Sytravon; also: nearly all actives have a fitted effect of over 60% in size
# Conditions: phospho-rpS6 immunofluorescence, 24 h; series mostly up to 38.3 µM; activity, negative = inhibition: at the top concentration
# Method in brief: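 Immunofluorescence of rpS6 phosphorylation (Ser235/236) in mouse embryonic fibroblasts lacking Tsc2 and p53, after 24 h compound exposure; Hoechst-normalized signal imaged, each well scored as % active cells relative to rapamycin (7.5 nM) and DMSO controls.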
# Potency is read from the fitted curve at half-maximal effect.
Compound,"activity, negative = inhibition",Potency
CCOC(=O)c1ccccc1Nc1cc(C)nc2nc(-c3ccco3)nn12,-9.33% (inactive),–
CCOC(=O)c1c(NC(=O)c2ccc(S(=O)(=O)N3CCC(C)CC3)cc2)sc2c1CCN(C)C2,-15% (inactive),–
Cc1c(Cl)cccc1NC(=O)c1ccc2c(c1)nnn2C1CCCC1,-0.577% (inactive),–
CCCN1C(=O)CN(C2CCCCCC2)C(=O)C1c1ccc(OCC)c(OC)c1 (stereo not given),6.25% (inactive),–
COC(=O)c1sccc1S(=O)(=O)N(CC(=O)Nc1ccc(C)cc1)c1ccccc1,0.187% (inactive),–
Cc1ccc(-n2cnc3cc(C(=O)NCCC4=CCCCC4)ccc32)cc1Cl,6.25% (inactive),–
Cc1ccc(CN2C(=O)C(=O)c3cc(Br)cc(C)c32)cc1,–,5.85 µM (active)
COc1ccc(CC(=O)Nc2sc3c(c2C(=O)Nc2ccccc2)CCCCC3)cc1,–,9.27 µM (active)
CCCCS(=O)(=O)c1oc(-c2ccc(F)cc2)nc1S(=O)(=O)c1ccccc1,–,4.14 µM (active)
COc1ccc(C(=O)c2cn(Cc3cccc(C)c3)c3cc4c(cc3c2=O)OCO4)cc1,23.3% (inactive),–
COc1ccc(OC)c(NS(=O)(=O)c2ccc3c(c2)C(C)(C)C(=O)N3C)c1,-4.35% (inactive),–
O=C(NCC1CCN(Cc2ccccc2F)CC1)Nc1ccc(F)c(Cl)c1,-11.3% (inactive),–
Cc1ccc(Nc2cc(C)nc3nc(Cc4ccc(Cl)cc4)nn23)cc1,-9.74% (inactive),–
CCc1ccc(NC(=O)C2CCCN(S(=O)(=O)c3c(C)noc3/C=C/N(C)C)C2)cc1 (stereo not given),-15.8% (inactive),–
Cc1cccc(NC(=O)CSc2nc3ccccc3c3nc(CCn4cncc4C)nn23)c1,-11.5% (inactive),–
CN1CCc2c(sc(NC(=O)CSc3ccc(F)cc3)c2-c2nc3ccccc3s2)C1,-2.19% (inactive),–
Cn1c(=O)c2c(-c3ccc(Br)cc3)n(Cc3ccc(F)cc3)cc2n(C)c1=O,-79.2% (inactive),–
COc1ccc(OC)c(Nc2ncnc3c2cnn3-c2cccc(Cl)c2)c1,6.25% (inactive),–
CCCc1ccc(C2Sc3ccccc3NC3=C2C(=O)c2ccccc23)cc1 (stereo not given),-13.1% (inactive),–
COc1ccc(-c2ccc3c(N)c(C(=O)Nc4ccc(C(F)(F)F)cc4)sc3n2)cc1OC,–,0.233 µM (active)
CCCCOc1cccc(C(=O)N2CCN(CCc3ccncc3)CC2)c1,-60.4% (inactive),–
COc1ccc(NC(=O)CSc2nc(-c3ccco3)cc(C(F)(F)F)n2)cc1Cl,-5% (inactive),–
Cc1cc(C)cc(NC(=O)C(=O)NCC(c2ccc3c(c2)OCO3)N2CCN(C)CC2)c1 (stereo not given),3.7% (inactive),–
O=C(CC1(O)C(=O)N(Cc2ccccc2)c2ccc(Br)cc21)c1ccccc1 (stereo not given),–,16.5 µM (active)
Cc1cccc(C2C=C(c3ccc(C)c(C)c3)Nc3nnnn32)c1 (stereo not given),0% (inactive),–

Compound,"activity, negative = inhibition",Potency
COc1ccccc1Nc1c2c(nc3ccc(NC(=O)c4ccc(OC)c(OC)c4)cc13)CCCC2,–,1.65 µM (active)
Cc1ccc(S(=O)(=O)c2nc(-c3cccs3)oc2SCC(=O)Nc2cc(C)cc(C)c2)cc1,–,16.5 µM (active)
Cc1nn(C(C)C(=O)NC2CCC(C)CC2)c(=O)c2c1sc1ccccc12 (stereo not given),–,5.21 µM (active)
O=C(Nc1cc(Cl)cc(Cl)c1)c1cc(S(=O)(=O)NC2CCCC2)ccc1F,6.25% (inactive),–
COc1ccc(-c2cc(C(=O)Nc3cccc(O)c3)on2)cc1OC,-6.34% (inactive),–
CCSc1ccccc1C(=O)Nc1ccc(-c2nc3ccccc3s2)c(O)c1,–,4.65 µM (active)
Cc1cc(Cl)ccc1NC(=O)CN1C(=O)C(=O)c2ccccc21,–,2.07 µM (active)
CS(=O)(=O)c1ncc(Cl)c(C(=O)N(Cc2ccc(Cl)cc2)Cc2ccco2)n1,–,2.33 µM (active)
O=C(COC(=O)c1cccc(NC(=O)c2ccc(Br)cc2)c1)c1ccc(Br)cc1,9.28% (inactive),–
CN(C)S(=O)(=O)c1ccc(C(=O)Nc2ccc(-n3nncc3-c3ccccc3)cc2)cc1,6.25% (inactive),–
COc1ccc(CNC(=O)CCCN2C(=O)CSc3c2c(C)nn3-c2ccccc2)cc1,-4.75% (inactive),–
Cc1ccc(C(=O)c2cn(CC(=O)NCc3ccccc3Cl)c3nc(C)ccc3c2=O)cc1,1.08% (inactive),–
COc1cccc(CNC(=O)C2Cc3cc(S(=O)(=O)N4CCCCCC4)ccc3N2C(C)=O)c1 (stereo not given),0% (inactive),–
Cc1ccc(C(=O)Nc2c(C(=O)NCc3ccc(Cl)cc3)sc3nc(C)cc(C)c23)cc1,–,11.7 µM (active)
COc1ccc(S(=O)(=O)NC2(C(F)(F)F)NC(=O)N(CCc3ccc(OC)c(OC)c3)C2=O)cc1 (stereo not given),-12.2% (inactive),–
O=C1c2[nH]nc(-c3ccccc3O)c2C(c2ccc(Cl)cc2)N1CCc1ccccc1 (stereo not given),-15.5% (inactive),–
COC(=O)c1c(NC(=O)c2ccc(S(=O)(=O)N3CCCCC3)cc2)sc2c1CCN(C)C2,-14% (inactive),–
COc1ccc(OC2CCN(S(=O)(=O)c3ccc(OC)cc3)CC2)cc1,-7.91% (inactive),–
CCC(C)NC(=O)c1ccc2c(c1)N=C(C)c1cc(C)ccc1S2 (stereo not given),0.833% (inactive),–
CCOc1ccc(-n2c(-c3ccccc3)c(C)n3c4c(=O)n(C)c(=O)n(C)c4nc23)cc1,-5.32% (inactive),–
COc1ccc(/C=C/c2nc(C#N)c(NC3CCCCC3)o2)cc1OC,-11.3% (inactive),–
CN(C)CCNC(=O)c1ccc(-n2c(-c3ccccc3)cc3c2CCCCC3)cc1,-13.6% (inactive),–
Cc1ccc(CN2C(=O)C(O)(c3c(C)[nH]c4ccccc34)c3ccccc32)cc1 (stereo not given),-20.6% (inactive),–
CCOC(=O)c1cc(S(=O)(=O)NCc2ccc(C)cc2)[nH]n1,-2.92% (inactive),–
Cc1cc(C)cc(-n2c(SCC(N)=O)nc3c([nH]c4ccccc43)c2=O)c1,-14.5% (inactive),–
